# Laboratory results taken from PubChem BioAssay (NCATS).
# Inconclusive results are not listed. A call without a number means that no potency is given here. A number with no mark means an inactive call. Active and inactive are the calls of the source. Calls follow the shape of the dose curve; as a rule, active = well fitted curve in the direction sought with a large enough effect; inconclusive = small, poorly fitted or top-dose-only effect, or another doubt; inactive = no such curve, though single readings can be large; an effect the other way counts as inactive or inconclusive.
# Experiments:
# [1] = molecular target: Aldehyde dehydrogenase, mitochondrial (Homo sapiens) (UniProt P05091); test: qHTS for Inhibitors of the Aldehyde Dehydrogenase Family (ALDH2) Primary screen (AID 2061308); also: nearly all actives have a fitted effect of over 55% in size
# [2] = molecular target: Retinaldehyde dehydrogenase 3 (Homo sapiens) (UniProt P47895); test: qHTS for Inhibitors of the Aldehyde Dehydrogenase Family (ALDH1A3) Primary screen (AID 2061315)
# [3] = BET inhibitor-based combinations targeting novel dependencies in MECOM-rearranged (r) AML: OCI-AML3 cell line (AID 2202232); conditions: Potency: OCI-AML3 viability; also: nearly all actives have a fitted effect of over 35% in size; also: potency is read from the fitted curve at half-maximal effect
# Outline: (§1)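 Here, 11-point titrations of each agent were applied to 500 seeded cells and incubated 48 hr; CellTiter-Glo signal, scaled against DMSO and empty wells, was integrated as AUC, then Z-scored within the individual line.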
# [4] = BET inhibitor-based combinations targeting novel dependencies in MECOM-rearranged (r) AML: UCSD-AML1 cell line (AID 2202235); also: nearly all actives have a fitted effect of over 40% in size; also: potency is read from the fitted curve at half-maximal effect
# Outline: (§2)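 Normalized to DMSO and empty-well controls, the luminescence data from CellTiter-Glo after 48 hr drug exposure were fitted across 11 concentrations. Reported metrics are area under the dose-response curve and its Z-transformed form.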
# [5] = BET inhibitor-based combinations targeting novel dependencies in MECOM-rearranged (r) AML: AML-191 cell line (AID 2202236; also: nearly all actives have a fitted effect of over 35% in size; also: potency is read from the fitted curve at half-maximal effect)
# Outline: as §1
# [6] = BET inhibitor-based combinations targeting novel dependencies in MECOM-rearranged (r) AML: AML-194 cell line (AID 2202237; also: nearly all actives have a fitted effect of over 40% in size; also: potency is read from the fitted curve at half-maximal effect)
# Outline: as §1
# [7] = molecular target: Aldehyde dehydrogenase 1A1 (Homo sapiens) (UniProt P00352); test: qHTS for Inhibitors of the Aldehyde Dehydrogenase Family (ALDH1A1) Confirmatory screens (AID 2061316); also: potency is read from the fitted curve at half-maximal effect; nearly all actives have a fitted effect of over 65% in size
# [8] = BET inhibitor-based combinations targeting novel dependencies in MECOM-rearranged (r) AML: MV-4-11 cell line (AID 2202233); also: nearly all actives have a fitted effect of over 45% in size; also: potency is read from the fitted curve at half-maximal effect
# Outline: as §2
# [9] = BET inhibitor-based combinations targeting novel dependencies in MECOM-rearranged (r) AML: SET-2 cell line (AID 2202231); conditions: SET-2 AML cells viability, CellTiter-Glo luminescence, 48 h; viability: active compounds read low, concentration not given here; also: nearly all actives have a fitted effect of over 35% in size; also: potency is read from the fitted curve at half-maximal effect
# Outline: as §1
# [10] = BET inhibitor-based combinations targeting novel dependencies in MECOM-rearranged (r) AML: HNT-34 cell line (AID 2202234); also: nearly all actives have a fitted effect of over 35% in size; also: potency is read from the fitted curve at half-maximal effect
# Outline: as §2
smiles,measurement,setting,value
CCOc1ccc(CCNC(=O)c2cc3ccccc3n2CCN2CCOCC2)cc1OCC,Potency,[1],inactive
same,Potency,[2],inactive
Cn1c(-c2ccccc2)c(P(=S)(c2ccccc2)c2ccccc2)c2ccccc21,Potency,[1],inactive
same,Potency,[2],inactive
COC1C(O)C(C)OC(OC2C(CO)O[C@@H](O[C@@H]3CC4CCC5C(CC[C@]6(C)[C@@H](C7=CC(=O)OC7)CC[C@]56O)[C@@]4(C)[C@H](OC(C)=O)C3)C(O)C2O)C1O (some centres not stated),Potency,[1],inactive
same,Potency,[2],inactive
COC(=O)CC1CC2(C(=O)c3c(O)cccc3C2(O)C(=O)OC)C(C)O1 (configuration not stated),Potency,[1],inactive
same,Potency,[2],inactive
COC(=O)C12C(=O)C(C)(O)C(=O)C1(C)C(C)=CC1C3(C=O)CCC(OC(C)=O)C(C)(C)C3CCC12C (configuration not stated),Potency,[1],inactive
same,Potency,[2],inactive
CCc1nn2c(=O)cc(N3CCN(C)CC3)nc2s1,Potency,[1],inactive
same,Potency,[2],inactive
CC(C)CCn1c(CN2CCN(C(=O)C3CC3)CC2)nc2c1c(=O)n(C)c(=O)n2C,Potency,[1],inactive
same,Potency,[2],inactive
CC(=O)O[C@H]1C[C@@H](C)O[C@H]2O[C@@H]3CC4CC[C@@H]5C(CC[C@]6(C)[C@@H](C7=CC(=O)OC7)CC[C@]56O)[C@@]4(C=O)C[C@H]3O[C@]21O (some centres not stated),Potency,[1],inactive
same,Potency,[2],inactive
N#Cc1ccc(NC(=O)Nc2nnc(-c3ccncc3)s2)cc1Cl,Potency,[1],inactive
same,Potency,[2],inactive
Cc1ccccc1C(=O)N1CCc2cc(N3CCC(NC(=O)Cc4ccccc4)C3)ccc21 (configuration not stated),Potency,[1],inactive
same,Potency,[2],inactive
CCOc1ccc(CCNC(=O)c2cc3ccncc3n2Cc2cccc(C)c2)cc1OCC,Potency,[1],inactive
same,Potency,[2],inactive
C[C@]12CC[C@H](O)CC1=CC[C@@H]1[C@@H]2CC[C@]2(C)C(=O)CC[C@@H]12,Potency,[1],inactive
same,Potency,[2],inactive
same,Potency,[3],inactive
same,Potency,[4],inactive
same,Potency,[5],inactive
same,Potency,[6],inactive
CN1CN(c2ccccc2)C2(CCN(CCCC(=O)c3ccc(F)cc3)CC2)C1=O,Potency,[2],inactive
same,Potency,[7],22500 nM (active)
C=C1[C@@H](C)[C@H]2[C@H](Cc3ccccc3)NC(=O)[C@]23OC(=O)/C=C/C(=O)CCC[C@@H](C)C/C=C/[C@H]3[C@@H]1O,Potency,[2],inactive
CCNC(=O)C[C@@H]1N=C(c2ccc(Cl)cc2)c2cc(OC)ccc2-n2c(C)nnc21,Potency,[1],inactive
same,Potency,[2],inactive
same,Potency,[3],742 nM (active)
same,Potency,[8],468 nM (active)
same,Potency,[4],833 nM (active)
COc1cc2c(cc1F)C(c1ccccc1Cl)=Nc1c(n[nH]c1C)N2,Potency,[9],13200 nM (active)
same,Potency,[3],3720 nM (active)
same,Potency,[8],1860 nM (active)
same,Potency,[5],1660 nM (active)
same,Potency,[6],2350 nM (active)
CCOC(=O)C1CCN(C(=O)C2(NC(=O)Nc3ccccc3Cl)CCCC2)CC1,Potency,[1],inactive
same,Potency,[2],inactive
COc1cc2cc(c1Cl)N(C)C(=O)C[C@H](OC(=O)C(C)C)[C@]1(C)O[C@@H]1[C@H](C)[C@@H]1C[C@@](O)(NC(=O)O1)[C@H](OC)/C=C/C=C(\C)C2,Potency,[9],2.1 nM (active)
same,Potency,[3],inactive
same,Potency,[4],inactive
same,Potency,[5],inactive
same,Potency,[6],inactive
COc1cc([C@@H]2c3cc4c(cc3[C@@H](O)C3COC(=O)C32)OCO4)cc(OC)c1O (some centres not stated),Potency,[9],468 nM (active)
same,Potency,[3],296 nM (active)
same,Potency,[4],332 nM (active)
same,Potency,[5],296 nM (active)
same,Potency,[6],332 nM (active)
CC(C)(O)/C=C\C(=O)[C@](C)(O)[C@H]1[C@H](O)C[C@]2(C)[C@@H]3CC=C4[C@@H](C=C(O)C(=O)C4(C)C)[C@]3(C)C(=O)C[C@@]12C,Potency,[9],1660 nM (active)
same,Potency,[3],417 nM (active)
same,Potency,[8],148 nM (active)
same,Potency,[5],93.4 nM (active)
same,Potency,[6],417 nM (active)
CC(=O)O[C@H]1C(=O)[C@]2(C)C(O)C[C@H]3OC[C@@]3(OC(C)=O)[C@H]2[C@H](OC(=O)c2ccccc2)[C@]2(O)C[C@H](O)C(C)=C1C2(C)C (some centres not stated),Potency,[1],inactive
same,Potency,[2],inactive
COC(=O)[C@]12CCC(C)(C)C[C@H]1[C@H]1C(=O)C=C3[C@@]4(C)C=C(C#N)C(=O)C(C)(C)[C@@H]4CC[C@@]3(C)[C@]1(C)CC2,Potency,[9],2350 nM (active)
same,Potency,[3],2630 nM (active)
same,Potency,[10],1660 nM (active)
same,Potency,[5],1860 nM (active)
same,Potency,[6],2630 nM (active)
C#CCN(C)[C@H](C)Cc1ccccc1,viability,[9],96.9%
same,Potency,[3],inactive
same,Potency,[8],inactive
same,Potency,[10],inactive
same,Potency,[4],inactive
same,Potency,[5],inactive
same,Potency,[6],inactive
